Shown are actives, neighbours in structure and some others; about 2.3% of the full set was active somewhere.
mIDH1 inhibitor: blocks human mutant IDH1 R132H enzyme. Potency, µM (highest dose often 76.6 µM), for the others: at the top dose activity change, negative = inhibition, hits mostly inhibitors. hit rate 0.093% among 390,000. IDH1-R132H enzyme, NADPH consumption, diaphorase/resazurin fluorescence; also: potency is read from the fitted curve at half-maximal effect; % is scaled to controls: 0 for no effect and ±100 for the full control effect; nearly all actives have a fitted effect of over 65% in size
Target sequence (O75874 whole entry R132H, stated change not applied): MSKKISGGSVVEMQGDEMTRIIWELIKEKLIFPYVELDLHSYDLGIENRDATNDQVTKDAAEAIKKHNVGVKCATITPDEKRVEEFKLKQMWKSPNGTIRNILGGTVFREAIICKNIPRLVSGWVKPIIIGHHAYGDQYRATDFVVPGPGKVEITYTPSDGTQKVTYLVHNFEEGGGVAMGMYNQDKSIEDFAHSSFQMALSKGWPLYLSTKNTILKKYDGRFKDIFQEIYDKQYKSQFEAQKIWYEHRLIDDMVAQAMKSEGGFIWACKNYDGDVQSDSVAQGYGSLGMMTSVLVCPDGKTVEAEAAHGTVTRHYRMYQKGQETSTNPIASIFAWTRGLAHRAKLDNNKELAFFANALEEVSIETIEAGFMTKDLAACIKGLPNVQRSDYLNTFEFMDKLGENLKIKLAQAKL
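IDH1-R132H (0.5 ug/mL) preincubated 30 min with compound, then NADPH (0.016 mM) and alpha-KG (2 mM) added; 80 min at RT, pH 7.5. Remaining NADPH coupled via diaphorase/resazurin to fluorescence (540/590 nm); concentration-response curves normalized to no-enzyme control.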
Giardia killer: Giardia lamblia killing; Giardia lamblia trophozoite viability; activity change, % at 7.66 µM, hits read low; hit rate 0.15% among 340,000; in the data active = activity change below about -80%; inconclusive = between about -30% and that limit;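 also: parasites exposed to compound for two days anaerobically before the ATP read; % is scaled to controls: 0 for no effect and ±100 for the full control effect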
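Viability, read as ATP luminescence: trophozoites at 100 cells/well, compound added, 48 hrs anaerobic at 37 deg C, then 15-30 min room-temperature development before reading.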
Nrf2 ARE act: activators of Nrf2 (ARE) signaling. AREc32 ARE-luciferase reporter (MCF7-derived line), luminescence, 24 h. Potency, µM (titrated, usually from 46.1 µM), without a hit: at the top dose activation, actives largely listed as activators. hit rate 0.31% among 410,000; also: potency is read from the fitted curve at half-maximal effect; % of control where 0% means no effect; nearly all actives have a fitted effect of over 65% in size
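Luminescent ARE reporter assay in AREc32_Fluc cells: overnight plating at 37 deg C, 24 hr compound incubation, Steady-Glo added, 30 min RT before reading.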
Nrf2 block: blocks Nrf2 signaling; A549 ARE-Fluc reporter, luciferase luminescence, 18-24 h; Potency, µM (doses to about 46 µM), for inactives: top-dose activity change, negative = inhibition, usual class: inhibitors; hit rate 2.1% among 360,000; AID 504444; also: potency is read from the fitted curve at half-maximal effect; % is scaled to controls: 0 for no effect and ±100 for the full control effect; nearly all actives have a fitted effect of over 60% in size
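Quantitative HTS in A549 cells stably bearing an antioxidant response element-firefly luciferase construct. Inhibition of Nrf2-driven transcription was scored by luminescence after 18-24 h of compound exposure at 37 °C.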
Anesthetic bind: binds horse apoferritin like a general anesthetic. Potency, µM (series often up to 77.5 µM), for the others: at the highest dose activity change, negative = displacement, usual class: inhibitors. hit rate 0.074% among 350,000. apoferritin/1-aminoanthracene competitive binding, fluorescence; also: potency is read from the fitted curve at half-maximal effect; % is scaled to controls: 0 for no effect and ±100 for the full control effect; nearly all actives have a fitted effect of over 20% in size
Target sequence (P02791 2-175 limits assumed): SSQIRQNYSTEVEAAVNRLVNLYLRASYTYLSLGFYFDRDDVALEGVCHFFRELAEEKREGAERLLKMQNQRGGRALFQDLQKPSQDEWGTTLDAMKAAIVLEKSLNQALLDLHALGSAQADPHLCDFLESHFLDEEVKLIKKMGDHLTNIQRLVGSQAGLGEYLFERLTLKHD
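Horse-spleen apoferritin (10 uM) was mixed with 50% saturated 1-aminoanthracene in PBS, exposed to compounds for 10 min at room temperature, and read for fluorescence (ex 380 nm, em 535 nm). Competitive displacement was fitted with a four-parameter Hill equation.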
A549 tox: kills or reduces viability of A549 cells in Nrf2 counter-screen; A549 ARE-Fluc cells, CellTiter-Fluor viability, 18-24 h; Potency, µM (top dose mostly 46 µM), without a hit: at the highest dose activity change, negative = cytotoxicity, hits mostly inhibitors; hit rate 0.16% among 390,000; also: potency is read from the fitted curve at half-maximal effect; % is scaled to controls: 0 for no effect and ±100 for the full control effect
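A549 ARE-Fluc cells in 5% FBS OPTI-MEM, 5000 cells/well, rested 2 h then exposed to compounds in concentration-response for 18-24 h at 37 °C. Viability by CellTiter-Fluor fluorescence (Ex 405/Em 525) after 30 min; luciferase luminescence (BugLite, 15 min, RT) read afterwards.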
Starred values were filed as active, the others as inactive; ? = inconclusive; nt = no result given; [ ] = dose if it differs, or a comment. Unless noted, calls follow the shape of the dose curve; as a rule, active = well fitted curve in the direction sought with a large enough effect; inconclusive = small, poorly fitted or top-dose-only effect, or another doubt; inactive = no such curve, though single readings can be large; an effect the other way counts as inactive or inconclusive.

SMILES	mIDH1 inhibitor	Giardia killer	Nrf2 ARE act	Nrf2 block	Anesthetic bind	A549 tox
COC(=O)C/C=C\[C@@H](C)[C@@H](/C=N\O[C@@H](C)CN1CCCCc2nc(C)c(C)cc21)OC	nt	nt	nt	nt	-5%[15.3 µM]	nt
CCCCC[C@H](C)N1C[C@@H](COCc2ccccc2)Oc2cc(N3CCC[C@H]3C(N)=O)ccc2S1(=O)=O	nt	nt	1%	nt	nt	nt
Cc1ccc(-n2nc3c(=O)n(C(C)C(=O)NCCCc4ccccc4)nc(C)c3c2C)cc1 (configuration not stated)	-5%	2	0%	10µM*	-9%	21µM*
Cc1cc(C)nc(OC(C(=O)O)C(OCCc2ccccc2)(c2ccccc2)c2ccccc2)n1 (configuration not stated)	1%	-14	0%	13µM*	-10%	-14%
CC1(C)c2ssc(=S)c2-c2ccccc2N1C(=O)CSC1=NCCS1	3%	-10	3%	15µM*	?	-14%
COc1ccc(SCC(Cc2ccccc2)N2CCN(CC(C)C)CCC2=O)cc1 (configuration not stated)	nt	-17	nt	15%	-18%	-18%
Cc1ccc(NC(=O)c2cc(S(=O)(=O)NCCC3=CCCCC3)ccc2F)cc1	-6%	-12	4%	15µM*	?	?
COc1cn(CC(=O)Nc2ccc(C)cc2C)c(CN2CCCCC2)cc1=O	11%	nt	0%	nt	2%	8%
Cc1ccc(-c2csc(NC(=O)c3cccc(C)c3)c2C(=O)O)cc1	21%	4	-1%	7.3µM*	nt	-18%
Cc1cccc(C)c1N=C1C(=O)Nc2ccccc21	0%	?	-1%	18µM*	-1%	-17%
Cc1cccc(C(=O)Nc2ccc(-c3nc4cc(C(C)C)ccc4o3)cc2)c1	0%	nt	5%	15µM*	-6%	2%
O=c1[nH]c2ccccc2nc1-c1ccccc1	-10%	-28	4%	?	25%	-4%
O=C1C(NS(=O)(=O)c2cccs2)=C(N2CCN(c3cccc(C(F)(F)F)c3)CC2)C(=O)c2ccccc21	3%	-15	21%	21µM*	?	?
CC(C)C[C@@H]1NC(=O)[C@H](Cc2ccccc2)N(C)C(=O)[C@H](C)NC(=O)c2ccccc2NC(=O)[C@H](Cc2ccc(O)cc2)N(C)C1=O	-27%	-16	4%	23µM*	-5%	?
O=C1Nc2ccccc2N=C(c2ccccc2)C1N(C(=O)c1ccnc2ccccc12)c1ccccc1 (configuration not stated)	nt	nt	17%	nt	nt	nt
CC(C)C(=O)Nc1ccc(COc2ccccc2CN(Cc2ccccc2)C(=O)OC(C)(C)C)cc1	3%[38.3 µM]	-6	4%	?	nt	-1%
Cc1ccc(C)c(N2CCN(C(=O)CCS(=O)(=O)c3ccc4c(c3)NC(=O)CO4)CC2)c1	-8%	-25	-1%	8.2µM*	-23%	-10%
O=S(=O)(Nc1cc(Cl)ccc1-n1cncn1)c1cc(Br)ccc1Br	-1%	-6	0%	13µM*	nt	?
Cc1ccc2oc(=O)c(S(=O)(=O)c3ccc(C(C)(C)C)cc3)cc2c1	5%	nt	0%	13%	-11%	6%
COc1ccccc1N1CCN(C(=O)CCCNC(=O)Cn2cnc3sc(C)c(C)c3c2=O)CC1	3%	-2	0%	23µM*	-14%	7%
O=C(Nc1ccc(N2CCCCC2)cc1)c1ccccn1	0%	-102*	-3%	?	?	-3%
CCc1cccc2c(C(=O)COC(=O)c3ccc([N+](=O)[O-])s3)c[nH]c12	2%	7	19%	?	-17%	21µM*
COc1ccc(CSC(=N)N)cc1[N+](=O)[O-]	2%	4	17%	-28%	-4%	?
CC1C/C(=C/c2ccccn2)C(=O)/C(=C/c2ccccn2)C1 (configuration not stated)	6%	-15	-1%	16µM*	-11%	?
COc1cccc(OCC(=O)Nc2ccccc2-c2ccccc2)c1	11%	16	1%	-23%	5%	6%
SMILES	mIDH1 inhibitor	Giardia killer	Nrf2 ARE act	Nrf2 block	Anesthetic bind	A549 tox
CC[C@]12C(=O)N(C)C[C@H]([C@@H]3C(=O)N(Cc4ccccc4)C(=O)[C@@H]31)N2C(=O)c1ccc(C(F)(F)F)cc1	-16%	0	-1%	2%	nt	0%
Clc1cccc(-n2ncc3c(NCCCN4CCOCC4)ncnc32)c1	27%	nt	19%	nt	-7%	14%
CC(C)C(=O)Nc1cccc(S(=O)(=O)c2cccc(NC(=O)C(C)C)c2)c1	1%	-2	2%	21µM*	0%	-17%
Cc1ccc(-c2nc(NC(=O)c3cc(C(C)(C)C)nn3C)sc2C)cc1Cl	2%	-8	0%	21µM*	8%	-5%
COc1cccc(NC(=O)Cn2nc(Cc3cccnc3)c3ccccc3c2=O)c1	-14%	10	-1%	-1%	-15%	17%
O=S(=O)(c1ccccc1)N1CCN(c2ccnc3cc(Cl)ccc23)CC1	-1%	-22	2%	23µM*	-19%	-19%
Cc1ccc(NC(=O)CCS(=O)(=O)c2ccccc2)cc1S(=O)(=O)N1CCCCCC1	-8%	-7	3%	?	nt	-6%
CNC(=S)N1CCN(c2nc(-c3cccc(OC)c3)cs2)CC1	-2%	13	6%	18µM*	2%	-4%
O=C(/C=C/c1ccccc1)Nc1nc(-c2ccncc2)cs1	7%	-10	7%	13µM*	-14%	?
C=CCNc1nc2c(c(=O)n(C)c(=O)n2C)n1CC	-1%	-13	0%	-15%	33%	1%
COc1ccc2cc(CNCCOCCOCCNCc3ccc4cc(OC)ccc4c3)ccc2c1	5%	6	-3%	2%	nt	-11%
COc1ccccc1NC(=O)c1cnn(-c2ccccc2)c1-n1cccc1	20%	nt	-1%	6%	40%	17%
Cc1cc(=O)n(C(C)C(=O)N2CCCc3ccccc32)c2c1c(C)nn2-c1ccccc1 (configuration not stated)	-9%	nt	3%	18µM*	56%	?
C=CCn1c(SCCC)nc2ccccc2c1=O	nt	-17	nt	3%	nt	-1%
Cc1ccc(C)c(NC(=O)CCCCCN2C(=O)[C@@H]3Cc4ccccc4CN3C2=O)c1	-4%	6	0%	-8%	2%	4%
Cc1nc(CS(=O)(=O)c2ccccc2)cc(N2CCN(c3ccccc3F)CC2)n1	16%	4	-1%	21µM*	-1%	-1%
CCOC(=O)c1c(C)oc2c1c(/C=N/c1ccccn1)c(O)c1ccccc12	nt	-7	nt	30%	nt	-6%
O=C(OCC1CCCO1)c1ccc2c(c1)N(Cc1cccc(Cl)c1)C(=O)c1ccccc1S2(=O)=O (configuration not stated)	10%	nt	3%	?	?	16%
Cn1nc(C(F)(F)F)c2cc(C(=O)O)sc21	5%	-6	0%	4%	1%	2%
